Rows were chosen to be rich in hits. Some 7.4% of all compounds tested hit in one or more screens of this group.
ELG1 genotox – inducers of genotoxicity in HEK293T ELG1-luciferase cells | HEK293T ELG1-luciferase reporter, luminescence, 16 h | Potency, µM (doses to about 46 µM), actives largely listed as activators | 330,000 tested, 1.3% active | AID 504466; note: nearly all actives have a fitted effect of over 60% in size
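Luminescence read-out: rising ELG1-luciferase signal, reflecting elevated ELG1 protein under genetic stress, flags genotoxic compounds. Cells were treated for 16 hr at 37 °C before ONE-Glo detection.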
FLuc counter – counter-screen for miR-21 project: firefly luciferase inhibitors or activators | P08659 | purified FLuc, Km substrates, luminescence inhibition | Potency, µM (highest dose often 57.5 µM), actives largely listed as inhibitors | 360,000 tested, 6.9% active | AID 588342; note: nearly all actives have a fitted effect of over 55% in size
Target sequence (P08659 whole entry, looked up): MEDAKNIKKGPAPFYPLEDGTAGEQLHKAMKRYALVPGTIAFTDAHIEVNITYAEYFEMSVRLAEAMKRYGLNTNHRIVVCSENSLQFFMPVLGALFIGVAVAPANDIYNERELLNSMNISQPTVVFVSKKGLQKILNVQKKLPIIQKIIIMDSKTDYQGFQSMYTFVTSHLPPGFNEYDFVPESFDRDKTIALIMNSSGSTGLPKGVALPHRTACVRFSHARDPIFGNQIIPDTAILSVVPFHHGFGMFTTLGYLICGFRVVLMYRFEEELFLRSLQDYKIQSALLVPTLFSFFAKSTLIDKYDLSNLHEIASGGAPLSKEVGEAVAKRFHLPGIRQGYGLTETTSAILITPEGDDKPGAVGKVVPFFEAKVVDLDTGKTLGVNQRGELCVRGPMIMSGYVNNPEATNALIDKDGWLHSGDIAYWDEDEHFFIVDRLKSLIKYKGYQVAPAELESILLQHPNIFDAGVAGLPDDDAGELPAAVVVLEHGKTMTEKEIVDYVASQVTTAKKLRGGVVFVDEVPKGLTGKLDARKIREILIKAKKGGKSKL
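Biochemical qHTS of compounds, final roughly 60 µM downward over six points, against 10 nM purified firefly luciferase using Km concentrations of substrates (10 uM D-luciferin, 10 uM ATP) in Tris acetate pH 7.5 buffer; luminescence output.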
NPC1 prom act – NPC1 promoter activation; 320,000 tested, 2.4% active; AID 485313; Potency, µM (titrated, usually from 9.22 µM), usual class: activators; Huh7 NPC1 promoter luciferase reporter, 24 h; note: nearly all actives have a fitted effect of over 60% in size
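Stable NPC1-promoter luciferase Huh7 line; cpd (DMSO) 24 h, 37 °C, 5% CO2; Amplite luciferase reagent 10 min RT; luminescence readout. qHTS format.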
Rab9 prom act – Rab9 promoter activation. Huh7 Rab9 promoter-luciferase reporter, luminescence, 24 h. Potency, µM (highest dose often 9.22 µM), most hits filed as activators. 320,000 tested, 2.8% active. AID 485297; note: nearly all actives have a fitted effect of over 60% in size
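Measured in stably transfected Huh7 cells bearing a Rab9 promoter–luciferase construct: 24 h compound treatment at 37 °C, followed by luminescence detection.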
SMN2 splice enh – increases expression of the SMN2 splice variant. 210,000 tested, 2.8% active. AID 1458. HEK293 SMN2-luciferase splicing reporter, luminescence, 30-36 h. Potency, µM (titrated, usually from 46.1 µM), most hits filed as activators; note: nearly all actives have a fitted effect of over 55% in size
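HEK293 cells carry an SMN2 […]–luciferase reporter in which exon 7 inclusion puts luciferase in frame. Cells were plated 10-12 h before compound addition, then incubated 30-36 h at 37C. ONE-Glo luminescence was read; sodium butyrate at 4.5 mM final served as control.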
Large screens that a line does not name were inactive. Calls come from the whole dose curve; as a rule, active = well fitted curve in the direction sought with a large enough effect; inconclusive = small, poorly fitted or top-dose-only effect, or another doubt; inactive = no such curve, though single readings can be large; an effect the other way counts as inactive or inconclusive.

O=C(Nc1ccc(Cl)cc1)N1CCC(CN2CCCCCC2)CC1	none (no result: ELG1 genotox, NPC1 prom act, Rab9 prom act, SMN2 splice enh)
Cc1ccccc1-c1noc(-c2nnn(-c3ccccc3C)c2N)n1	none (no result: ELG1 genotox, NPC1 prom act, Rab9 prom act, SMN2 splice enh)
Cc1ccc(NC(=O)OCc2cccs2)cc1	ELG1 genotox 2.9µM, FLuc counter 5.4µM, NPC1 prom act 1.6µM, Rab9 prom act 1.1µM (no result: SMN2 splice enh)
O=c1c(Cl)c(NCc2ccccc2Cl)cnn1C12CC3CC(CC(C3)C1)C2	FLuc counter 12µM
Cc1ccc(-n2cc(CNC(C)Cn3cncn3)c(-c3ccc(F)cc3)n2)cc1 (stereo not given)	FLuc counter 17µM
Fc1ccc(-c2nc(-c3cnccn3)no2)c(Cl)c1	ELG1 genotox inconclusive, FLuc counter 2.39µM, NPC1 prom act 0.447µM, Rab9 prom act 0.316µM (no result: SMN2 splice enh)
C=CCc1ccccc1OCCn1nnc2ccccc21	none (no result: SMN2 splice enh)
O=C(c1ccco1)N1CCC2(CCN(Cc3ccncc3)CC2)CC1	none (no result: ELG1 genotox, FLuc counter, NPC1 prom act, Rab9 prom act)
COc1cccc(CC(=O)Nc2ccc3nc(N4CCC(C)CC4)cc(C)c3c2)c1	none (no result: ELG1 genotox, NPC1 prom act, Rab9 prom act)
CCCCCc1nn2cc(-c3ccccc3)nc2s1	FLuc counter 0.43µM, SMN2 splice enh 7.1µM (no result: ELG1 genotox, NPC1 prom act, Rab9 prom act)
CCN1C(=O)/C(=C/C=C2\C=CN(CC)c3ccccc32)SC1=S	ELG1 genotox inconclusive, FLuc counter inconclusive, NPC1 prom act inconclusive, Rab9 prom act 3.2µM
COc1ccccc1-c1c(C)nn2c(N)c(-c3ccccc3)cnc12	FLuc counter 19µM (no result: SMN2 splice enh)
COc1cccc(Nc2nc(-c3sc(NC(=O)c4ccco4)nc3C)cs2)c1	FLuc counter 23.9µM
Cc1ccc(NC(=O)c2cccs2)cc1NC(=O)c1cccc(F)c1	FLuc counter inconclusive (no result: SMN2 splice enh)
C[C@](O)(c1ccccc1)c1nccc2ccccc12	none (no result: ELG1 genotox, FLuc counter, NPC1 prom act, Rab9 prom act)
C(=N\c1nc2ccccc2n1CCN1CCOCC1)/c1cccs1	FLuc counter inconclusive
Cc1ccc2c(=O)c(C(=O)c3cccc(Cl)c3)cn(CC(=O)Nc3ccccc3C(F)(F)F)c2n1	none (no result: ELG1 genotox, NPC1 prom act, Rab9 prom act, SMN2 splice enh)
Oc1ccccc1C1=NN(c2ccccc2)C(c2ccc(F)cc2)C1 (stereo not given)	none (no result: SMN2 splice enh)
CCc1ccc(/C=C2/SC(=S)N(CCC(=O)Nc3ccc(C(=O)O)cc3)C2=O)cc1	FLuc counter 0.85µM (no result: SMN2 splice enh)
COC(=O)Cn1c(=O)c2cccn2c2ccc(F)cc21	none (no result: ELG1 genotox, NPC1 prom act, Rab9 prom act)
COc1ccc(-c2nc3cnc(N4CCN(C)CC4)nc3n(CCC#N)c2=O)cc1	none (no result: ELG1 genotox, FLuc counter, NPC1 prom act, Rab9 prom act)
O=C(/C(=N/N=C/c1ccc(O)c(O)c1O)c1ccccc1)c1ccccc1	SMN2 splice enh 3.2µM
CCOC(=O)Nc1cc(C(=O)OC)ccc1C	none
CC(=O)c1ccc(N2CCN(S(=O)(=O)c3ccc(-c4cc(C(F)(F)F)on4)s3)CC2)cc1	none (no result: ELG1 genotox, NPC1 prom act, Rab9 prom act, SMN2 splice enh)
Cc1cc(C(=O)Nc2ccc(Cl)cc2)n(-c2ccccc2)n1	none (no result: SMN2 splice enh)
O=C(/C=C/c1ccccc1)Nc1cccc(S(=O)(=O)Nc2ccccc2F)c1	FLuc counter 6.7µM
c1coc(CNc2nc(-c3cccs3)cs2)c1	FLuc counter 24µM, NPC1 prom act inconclusive, Rab9 prom act inconclusive, SMN2 splice enh inconclusive
Cc1ccnc(NC(=O)c2ccc(OCC3CCCO3)cc2)c1 (stereo not given)	ELG1 genotox inconclusive, FLuc counter 0.95µM, NPC1 prom act 0.28µM, Rab9 prom act 0.13µM (no result: SMN2 splice enh)
S=C(NCCc1ccccc1)N1CCN(C(=S)NCCc2ccccc2)CC1	none (no result: SMN2 splice enh)
CCCCc1nn2c(=O)cc(CN(CC)c3ccccc3)nc2s1	none (no result: ELG1 genotox, NPC1 prom act, Rab9 prom act, SMN2 splice enh)
COc1cccc(C(=O)OCC(=O)c2ccc(Br)s2)c1	FLuc counter 7.6µM (no result: SMN2 splice enh)
CC(c1ccco1)N(C(=O)COc1ccc(Cl)cc1)c1ccccn1 (stereo not given)	ELG1 genotox 8.91µM, FLuc counter 21.3µM, SMN2 splice enh inconclusive
COc1cc(Br)c(/C=C(\C#N)c2nc3ccccc3[nH]2)cc1OC	FLuc counter 8.49µM (no result: ELG1 genotox, NPC1 prom act, Rab9 prom act)
CSc1nc2ccc(NC(=O)c3cccs3)cc2s1	none (no result: FLuc counter, NPC1 prom act, Rab9 prom act, SMN2 splice enh)
CC(c1ccco1)N(C(=O)c1ccccc1NS(=O)(=O)c1ccc(Cl)cc1)c1ccccn1 (stereo not given)	none
Cc1cc(C)c(/C=C/c2onc(C)c2S(=O)(=O)N2CCC(C(=O)Nc3ccc(Cl)c(C(F)(F)F)c3)CC2)c(C)c1	none (no result: ELG1 genotox, NPC1 prom act, Rab9 prom act, SMN2 splice enh)
OC1(c2ccc(Cl)cc2)CCN(Cc2nc(-c3cnccn3)no2)CC1	none (no result: SMN2 splice enh)
CCCOc1ccc(CNC(=O)C2CCN(C(=O)c3sccc3-n3cccc3)CC2)cc1	none (no result: ELG1 genotox, NPC1 prom act, Rab9 prom act)
FC(F)(F)c1ccc(-c2csc(-c3ccno3)n2)cc1	FLuc counter 27µM (no result: SMN2 splice enh)
Cc1ccccc1COc1ccc(-c2nn[nH]n2)cc1	FLuc counter 27µM (no result: SMN2 splice enh)
Cc1ccc(Nc2nc(CSc3nnnn3C)cs2)cc1	ELG1 genotox inconclusive, FLuc counter 3.38µM, NPC1 prom act 3.55µM, Rab9 prom act 2.82µM, SMN2 splice enh 11.2µM
O=C(O)c1ccccc1-c1ccccc1C(=O)Nc1nc2ccccc2s1	none (no result: SMN2 splice enh)
CC1CC(C)CN(C(=O)CSc2nnc(-c3ccc(F)cc3)o2)C1 (stereo not given)	none
CCCn1nc2cc(C(=O)NC3CCCc4ccccc43)ccc2c1OCC (stereo not given)	none
